# Results: article PMC7862700, “An all-to-all approach to the identification of sequence-specific readers for epigenetic DNA modifications on cytosine”
# How the values were obtained:
# Assay in all cases: DAPPL (digital affinity profiling via proximity ligation, sequencing); 10 mM Tris-HCl pH 7.5, 50 mM NaCl, 1 mM DTT, 4% glycerol, room temperature, 30 min; GST-TFs on glutathione beads, 16-mer random dsDNA library, 0.1% formaldehyde crosslink after washing; high values mean tight binding
# FEV = molecular target: T1, FEV (Homo sapiens, UniProt Q99581 1-238); details: protein: recombinant; tags: N-terminal GST; dsDNA, one strand shown
# T1 sequence: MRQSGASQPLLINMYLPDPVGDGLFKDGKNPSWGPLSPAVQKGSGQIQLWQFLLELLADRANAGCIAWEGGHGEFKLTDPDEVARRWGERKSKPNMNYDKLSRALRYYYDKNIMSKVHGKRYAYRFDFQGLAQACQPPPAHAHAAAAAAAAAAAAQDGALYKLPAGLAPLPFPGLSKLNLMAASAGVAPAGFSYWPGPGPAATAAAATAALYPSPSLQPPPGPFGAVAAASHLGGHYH
# Summary of the method: (§1)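 Binding signal is each hexamer's read frequency for a factor divided by its frequency in the tag-only sample. The factors were GST-fused human transcription factors from yeast, captured on glutathione beads, DNA-barcoded and pooled with that sample. Pools were incubated with 200 nmole of a random double-stranded 16-mer DNA library in Tris/NaCl/DTT/glycerol buffer at room temperature for 30 min, then washed, crosslinked with 0.1% formaldehyde, proximity-ligated with BsaI/T4 ligase (1 h, 37 °C), PCR-amplified and sequenced on an Illumina NextSeq500.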
# ETV5 = ETV5 (Homo sapiens, UniProt P41161 1-510); details: protein: recombinant; tags: N-terminal GST; dsDNA, one strand shown
# ETV5, sequence (P41161 whole entry): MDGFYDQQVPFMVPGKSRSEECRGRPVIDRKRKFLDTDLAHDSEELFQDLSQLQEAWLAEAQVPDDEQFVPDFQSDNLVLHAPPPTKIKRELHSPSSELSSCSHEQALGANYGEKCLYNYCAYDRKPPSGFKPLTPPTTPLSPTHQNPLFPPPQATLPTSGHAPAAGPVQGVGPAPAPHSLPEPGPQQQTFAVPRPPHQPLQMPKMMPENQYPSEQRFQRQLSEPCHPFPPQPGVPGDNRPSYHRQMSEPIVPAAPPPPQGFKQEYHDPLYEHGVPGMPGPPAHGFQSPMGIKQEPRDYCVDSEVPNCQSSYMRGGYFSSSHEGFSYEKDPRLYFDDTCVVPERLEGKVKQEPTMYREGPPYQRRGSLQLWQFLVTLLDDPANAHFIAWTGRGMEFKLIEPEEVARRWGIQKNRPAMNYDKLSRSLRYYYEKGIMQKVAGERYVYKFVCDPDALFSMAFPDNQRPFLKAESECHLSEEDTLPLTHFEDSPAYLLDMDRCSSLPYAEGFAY
# Summary of the method: as §1
# HSF1 = HSF1 (Homo sapiens, UniProt Q00613 1-529); details: protein: recombinant; tags: N-terminal GST; chain copies: 3; dsDNA, one strand shown
# HSF1, sequence (Q00613 whole entry): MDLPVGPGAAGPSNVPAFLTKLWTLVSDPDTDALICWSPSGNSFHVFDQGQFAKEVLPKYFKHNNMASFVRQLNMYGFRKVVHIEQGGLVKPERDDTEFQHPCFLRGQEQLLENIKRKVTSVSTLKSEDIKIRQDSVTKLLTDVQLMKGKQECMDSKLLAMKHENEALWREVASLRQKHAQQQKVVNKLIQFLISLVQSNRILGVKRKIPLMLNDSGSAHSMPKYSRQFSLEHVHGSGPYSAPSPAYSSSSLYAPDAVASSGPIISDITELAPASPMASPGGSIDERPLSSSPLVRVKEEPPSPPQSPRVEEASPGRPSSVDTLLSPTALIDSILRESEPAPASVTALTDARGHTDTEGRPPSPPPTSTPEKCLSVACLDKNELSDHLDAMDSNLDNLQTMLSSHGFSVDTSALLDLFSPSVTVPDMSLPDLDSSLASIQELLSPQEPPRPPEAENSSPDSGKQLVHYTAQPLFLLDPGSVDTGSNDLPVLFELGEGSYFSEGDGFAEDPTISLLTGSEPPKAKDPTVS
# Summary of the method: as §1
# SPIC = molecular target: T2, SPIC (Homo sapiens, UniProt Q8N5J4 1-248); details: protein: recombinant; tags: N-terminal GST; dsDNA, one strand shown
# T2 sequence: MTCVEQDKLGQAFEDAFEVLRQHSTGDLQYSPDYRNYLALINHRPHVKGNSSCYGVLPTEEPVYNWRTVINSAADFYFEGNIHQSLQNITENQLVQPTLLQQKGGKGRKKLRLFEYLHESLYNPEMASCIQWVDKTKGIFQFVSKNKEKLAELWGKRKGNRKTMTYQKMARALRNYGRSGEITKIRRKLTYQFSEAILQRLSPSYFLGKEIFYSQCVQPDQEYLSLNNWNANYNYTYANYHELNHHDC
# Summary of the method: as §1
# ELF4 = ELF4 (Homo sapiens, UniProt Q99607 1-663); details: protein: recombinant; tags: N-terminal GST; dsDNA, one strand shown
# ELF4, sequence (Q99607 whole entry): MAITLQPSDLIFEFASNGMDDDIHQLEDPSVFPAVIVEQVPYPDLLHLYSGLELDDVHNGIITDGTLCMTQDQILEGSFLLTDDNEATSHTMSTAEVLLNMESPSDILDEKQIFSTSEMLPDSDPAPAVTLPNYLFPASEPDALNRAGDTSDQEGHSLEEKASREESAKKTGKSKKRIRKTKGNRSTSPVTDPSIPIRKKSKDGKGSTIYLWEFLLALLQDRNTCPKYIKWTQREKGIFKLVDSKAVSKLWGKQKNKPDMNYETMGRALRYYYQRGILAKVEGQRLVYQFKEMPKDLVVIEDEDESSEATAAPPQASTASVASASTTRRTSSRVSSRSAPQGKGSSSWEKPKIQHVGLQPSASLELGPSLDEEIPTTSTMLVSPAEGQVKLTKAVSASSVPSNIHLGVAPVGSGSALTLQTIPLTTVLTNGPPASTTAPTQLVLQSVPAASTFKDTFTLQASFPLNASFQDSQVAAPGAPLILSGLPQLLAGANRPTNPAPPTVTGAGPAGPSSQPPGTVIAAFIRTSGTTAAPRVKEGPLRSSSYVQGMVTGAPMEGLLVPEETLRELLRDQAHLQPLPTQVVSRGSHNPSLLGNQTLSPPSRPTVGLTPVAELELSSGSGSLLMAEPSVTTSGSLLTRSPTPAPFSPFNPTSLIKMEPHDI
# Summary of the method: as §1
# ELK4 = molecular target: T3, ELK4 (Homo sapiens, UniProt P28324-2 1-405); details: protein: recombinant; tags: N-terminal GST; dsDNA, one strand shown
# T3 sequence: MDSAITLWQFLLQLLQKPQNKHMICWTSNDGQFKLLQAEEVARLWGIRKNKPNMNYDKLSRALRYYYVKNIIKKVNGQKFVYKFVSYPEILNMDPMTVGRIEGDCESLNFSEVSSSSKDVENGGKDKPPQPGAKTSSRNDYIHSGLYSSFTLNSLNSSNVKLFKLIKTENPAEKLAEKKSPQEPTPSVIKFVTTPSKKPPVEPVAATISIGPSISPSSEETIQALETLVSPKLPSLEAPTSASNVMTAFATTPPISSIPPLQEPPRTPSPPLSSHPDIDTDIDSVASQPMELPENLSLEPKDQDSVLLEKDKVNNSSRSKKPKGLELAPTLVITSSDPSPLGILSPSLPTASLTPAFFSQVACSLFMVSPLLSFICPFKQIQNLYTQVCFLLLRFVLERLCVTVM
# Summary of the method: as §1
# ETV2 = molecular target: T4, ETV2 (Homo sapiens, UniProt O00321 1-342); details: protein: recombinant; tags: N-terminal GST; dsDNA, one strand shown
# T4 sequence: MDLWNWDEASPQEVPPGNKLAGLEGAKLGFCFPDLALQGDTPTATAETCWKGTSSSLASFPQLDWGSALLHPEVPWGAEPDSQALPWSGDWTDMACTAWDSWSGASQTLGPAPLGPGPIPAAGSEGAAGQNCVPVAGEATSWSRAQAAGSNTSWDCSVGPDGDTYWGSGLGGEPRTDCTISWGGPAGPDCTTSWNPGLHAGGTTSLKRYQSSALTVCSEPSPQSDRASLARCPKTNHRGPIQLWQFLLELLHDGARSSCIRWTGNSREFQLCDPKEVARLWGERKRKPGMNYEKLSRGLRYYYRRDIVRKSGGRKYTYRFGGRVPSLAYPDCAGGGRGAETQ
# Summary of the method: as §1
# ELF3 = molecular target: T5, ELF3 (Homo sapiens, UniProt P78545 1-371); details: protein: recombinant; tags: N-terminal GST; dsDNA, one strand shown
# T5 sequence: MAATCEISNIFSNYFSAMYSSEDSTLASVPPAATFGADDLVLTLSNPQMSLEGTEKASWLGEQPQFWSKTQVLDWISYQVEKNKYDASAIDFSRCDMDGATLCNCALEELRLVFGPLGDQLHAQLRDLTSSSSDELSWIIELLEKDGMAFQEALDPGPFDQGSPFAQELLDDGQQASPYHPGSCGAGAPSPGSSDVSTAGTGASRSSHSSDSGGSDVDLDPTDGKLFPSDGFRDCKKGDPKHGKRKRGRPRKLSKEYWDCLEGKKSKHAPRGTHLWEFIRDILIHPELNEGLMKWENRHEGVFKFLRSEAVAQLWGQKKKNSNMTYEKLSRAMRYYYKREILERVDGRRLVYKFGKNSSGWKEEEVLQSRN
# Summary of the method: as §1
# CRX = CRX (Homo sapiens, UniProt O43186 1-299); details: protein: recombinant; tags: N-terminal GST; dsDNA, one strand shown
# CRX, sequence (O43186 whole entry): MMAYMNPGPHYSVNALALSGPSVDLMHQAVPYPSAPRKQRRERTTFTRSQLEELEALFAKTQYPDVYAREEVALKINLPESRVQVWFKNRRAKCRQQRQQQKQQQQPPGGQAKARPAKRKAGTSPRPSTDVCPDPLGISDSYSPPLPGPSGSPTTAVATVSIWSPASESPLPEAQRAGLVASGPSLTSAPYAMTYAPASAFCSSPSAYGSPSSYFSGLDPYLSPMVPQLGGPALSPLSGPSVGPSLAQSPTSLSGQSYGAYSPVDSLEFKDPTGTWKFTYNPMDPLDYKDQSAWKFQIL
# Summary of the method: as §1
# ETV1 = ETV1 (Homo sapiens, UniProt P50549 1-477); details: protein: recombinant; tags: N-terminal GST; dsDNA, one strand shown
# ETV1, sequence (P50549 whole entry): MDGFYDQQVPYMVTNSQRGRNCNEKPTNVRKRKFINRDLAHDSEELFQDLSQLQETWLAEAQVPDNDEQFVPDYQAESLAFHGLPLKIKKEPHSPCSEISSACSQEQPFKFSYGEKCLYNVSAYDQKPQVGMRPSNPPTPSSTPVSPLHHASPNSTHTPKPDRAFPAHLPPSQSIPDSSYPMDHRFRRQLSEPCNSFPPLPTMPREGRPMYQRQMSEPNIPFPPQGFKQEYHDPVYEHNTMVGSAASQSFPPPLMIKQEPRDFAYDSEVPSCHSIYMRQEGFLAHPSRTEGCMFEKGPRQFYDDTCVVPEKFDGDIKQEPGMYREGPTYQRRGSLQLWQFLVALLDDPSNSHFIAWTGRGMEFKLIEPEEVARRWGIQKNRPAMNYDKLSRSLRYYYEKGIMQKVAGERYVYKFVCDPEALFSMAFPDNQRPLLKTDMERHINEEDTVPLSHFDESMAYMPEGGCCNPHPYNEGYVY
# Summary of the method: as §1
# ERF = molecular target: T6, ERF (Homo sapiens, UniProt P50548 1-548); details: protein: recombinant; tags: N-terminal GST; dsDNA, one strand shown
# T6 sequence: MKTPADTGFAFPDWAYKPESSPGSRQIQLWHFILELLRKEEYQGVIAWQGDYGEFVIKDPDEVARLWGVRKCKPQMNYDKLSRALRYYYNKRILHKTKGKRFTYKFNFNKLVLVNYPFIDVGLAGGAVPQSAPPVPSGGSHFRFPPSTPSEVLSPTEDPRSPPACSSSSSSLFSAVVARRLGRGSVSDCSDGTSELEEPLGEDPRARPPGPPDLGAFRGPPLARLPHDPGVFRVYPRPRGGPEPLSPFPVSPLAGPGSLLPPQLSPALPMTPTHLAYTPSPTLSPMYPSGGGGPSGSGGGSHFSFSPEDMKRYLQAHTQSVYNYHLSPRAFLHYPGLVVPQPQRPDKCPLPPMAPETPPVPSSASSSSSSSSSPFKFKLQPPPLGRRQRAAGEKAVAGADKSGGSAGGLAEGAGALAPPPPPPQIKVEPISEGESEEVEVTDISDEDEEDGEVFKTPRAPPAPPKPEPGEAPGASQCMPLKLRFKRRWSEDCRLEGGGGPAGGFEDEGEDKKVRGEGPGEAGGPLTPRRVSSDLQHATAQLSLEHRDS
# Summary of the method: as §1
# ETV3L = molecular target: T7, ETV3L (Homo sapiens, UniProt Q6ZN32 1-361); details: protein: recombinant; tags: N-terminal GST; dsDNA, one strand shown
# T7 sequence: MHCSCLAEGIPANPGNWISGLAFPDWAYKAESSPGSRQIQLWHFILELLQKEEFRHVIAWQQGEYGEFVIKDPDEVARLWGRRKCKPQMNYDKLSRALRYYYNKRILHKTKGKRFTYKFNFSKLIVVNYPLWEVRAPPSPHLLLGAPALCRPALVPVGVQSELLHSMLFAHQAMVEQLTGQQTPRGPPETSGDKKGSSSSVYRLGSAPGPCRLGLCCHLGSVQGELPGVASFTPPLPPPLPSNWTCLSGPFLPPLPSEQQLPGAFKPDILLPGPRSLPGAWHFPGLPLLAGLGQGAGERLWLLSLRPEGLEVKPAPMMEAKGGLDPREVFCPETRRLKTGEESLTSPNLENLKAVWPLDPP
# Summary of the method: as §1
# ETS2 = molecular target: T8, ETS2 (Homo sapiens, UniProt P15036 1-469); details: protein: recombinant; tags: N-terminal GST; dsDNA, one strand shown
# T8 sequence: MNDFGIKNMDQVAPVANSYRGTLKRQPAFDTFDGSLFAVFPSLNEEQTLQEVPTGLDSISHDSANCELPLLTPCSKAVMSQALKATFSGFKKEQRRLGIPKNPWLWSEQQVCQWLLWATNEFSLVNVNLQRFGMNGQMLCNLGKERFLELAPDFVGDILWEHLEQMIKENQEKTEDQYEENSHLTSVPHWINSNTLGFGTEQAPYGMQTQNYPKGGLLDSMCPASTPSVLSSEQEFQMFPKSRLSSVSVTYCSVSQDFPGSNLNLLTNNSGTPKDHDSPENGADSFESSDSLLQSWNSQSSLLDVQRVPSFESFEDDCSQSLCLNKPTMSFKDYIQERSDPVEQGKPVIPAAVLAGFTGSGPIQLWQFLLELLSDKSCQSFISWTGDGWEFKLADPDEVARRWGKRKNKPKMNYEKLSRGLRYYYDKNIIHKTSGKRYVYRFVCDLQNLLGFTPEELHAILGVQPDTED
# Summary of the method: as §1
# SPDEF = molecular target: T9, SPDEF (Homo sapiens, UniProt O95238 1-335); details: protein: recombinant; tags: N-terminal GST; dsDNA, one strand shown
# T9 sequence: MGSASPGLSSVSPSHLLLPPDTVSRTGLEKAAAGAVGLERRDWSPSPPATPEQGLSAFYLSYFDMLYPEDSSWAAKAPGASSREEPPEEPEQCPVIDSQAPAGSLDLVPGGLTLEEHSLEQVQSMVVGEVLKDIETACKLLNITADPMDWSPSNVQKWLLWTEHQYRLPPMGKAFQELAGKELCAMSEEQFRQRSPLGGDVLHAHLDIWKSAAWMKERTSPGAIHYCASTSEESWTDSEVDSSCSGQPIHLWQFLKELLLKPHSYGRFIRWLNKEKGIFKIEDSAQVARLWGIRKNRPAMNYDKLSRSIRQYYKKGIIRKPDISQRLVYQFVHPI
# Summary of the method: as §1
# ETV7 = molecular target: T10, ETV7 (Homo sapiens, UniProt Q9Y603 1-341); details: protein: recombinant; tags: N-terminal GST; dsDNA, one strand shown
# T10 sequence: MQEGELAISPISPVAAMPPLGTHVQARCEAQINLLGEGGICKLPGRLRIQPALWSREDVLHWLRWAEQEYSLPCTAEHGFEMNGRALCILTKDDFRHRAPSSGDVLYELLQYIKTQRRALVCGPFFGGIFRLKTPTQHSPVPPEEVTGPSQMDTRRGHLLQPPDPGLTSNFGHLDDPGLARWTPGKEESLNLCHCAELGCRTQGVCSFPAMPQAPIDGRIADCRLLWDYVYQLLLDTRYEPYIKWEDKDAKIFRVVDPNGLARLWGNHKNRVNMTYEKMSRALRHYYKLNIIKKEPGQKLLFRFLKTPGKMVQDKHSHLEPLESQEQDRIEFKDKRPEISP
# Summary of the method: as §1
# ELF5 = molecular target: T11, ELF5 (Homo sapiens, UniProt Q9UKW6-2 1-255); details: protein: recombinant; tags: N-terminal GST; dsDNA, one strand shown
# T11 sequence: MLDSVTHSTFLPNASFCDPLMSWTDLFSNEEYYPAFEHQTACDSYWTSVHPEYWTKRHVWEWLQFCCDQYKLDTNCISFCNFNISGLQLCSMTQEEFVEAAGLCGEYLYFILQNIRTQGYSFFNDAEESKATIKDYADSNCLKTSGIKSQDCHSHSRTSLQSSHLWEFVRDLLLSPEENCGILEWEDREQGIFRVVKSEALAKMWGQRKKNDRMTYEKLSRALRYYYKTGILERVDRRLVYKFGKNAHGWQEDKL
# Summary of the method: as §1
# ETV3 = molecular target: T12, ETV3 (Homo sapiens, UniProt P41162-2 1-143); details: protein: recombinant; tags: N-terminal GST; dsDNA, one strand shown
# T12 sequence: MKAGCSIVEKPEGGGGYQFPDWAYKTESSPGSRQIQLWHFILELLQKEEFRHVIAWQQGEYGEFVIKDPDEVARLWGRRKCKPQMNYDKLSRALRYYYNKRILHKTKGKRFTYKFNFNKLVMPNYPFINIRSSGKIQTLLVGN
# Summary of the method: as §1
# ETV6 = ETV6 (Homo sapiens, UniProt P41212 1-452); details: protein: recombinant; tags: N-terminal GST; dsDNA, one strand shown
# ETV6, sequence (P41212 whole entry): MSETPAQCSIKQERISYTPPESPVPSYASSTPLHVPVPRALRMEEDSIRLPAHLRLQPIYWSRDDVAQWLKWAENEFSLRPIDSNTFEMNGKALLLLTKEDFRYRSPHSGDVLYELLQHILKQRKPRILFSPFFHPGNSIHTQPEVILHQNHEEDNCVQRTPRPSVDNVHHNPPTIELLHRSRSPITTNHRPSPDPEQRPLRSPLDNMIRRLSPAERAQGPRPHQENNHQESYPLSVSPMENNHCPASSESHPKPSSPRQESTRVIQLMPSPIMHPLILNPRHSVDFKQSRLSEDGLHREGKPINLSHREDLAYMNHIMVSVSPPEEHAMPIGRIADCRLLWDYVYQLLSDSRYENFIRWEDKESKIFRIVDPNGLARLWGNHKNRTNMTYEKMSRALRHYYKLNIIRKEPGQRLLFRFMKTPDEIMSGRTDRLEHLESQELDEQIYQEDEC
# Summary of the method: as §1
sequence,measurement,setting,value
ATCCCG,binding signal,FEV,"1.35 fold enrichment (6-mer frequency, TF over GST control)"
same,binding signal,ETV5,"1.43 fold enrichment (6-mer frequency, TF over GST control)"
same,binding signal,HSF1,"1.58 fold enrichment (6-mer frequency, TF over GST control)"
same,binding signal,SPIC,"1.39 fold enrichment (6-mer frequency, TF over GST control)"
same,binding signal,ELF4,"1.4 fold enrichment (6-mer frequency, TF over GST control)"
same,binding signal,ELK4,"1.37 fold enrichment (6-mer frequency, TF over GST control)"
same,binding signal,ETV2,"1.28 fold enrichment (6-mer frequency, TF over GST control)"
same,binding signal,ELF3,"1.37 fold enrichment (6-mer frequency, TF over GST control)"
same,binding signal,CRX,"1.67 fold enrichment (6-mer frequency, TF over GST control)"
same,binding signal,ETV1,"1.44 fold enrichment (6-mer frequency, TF over GST control)"
same,binding signal,ERF,"1.4 fold enrichment (6-mer frequency, TF over GST control)"
same,binding signal,ETV3L,"1.33 fold enrichment (6-mer frequency, TF over GST control)"
same,binding signal,ETS2,"1.44 fold enrichment (6-mer frequency, TF over GST control)"
same,binding signal,SPDEF,"1.71 fold enrichment (6-mer frequency, TF over GST control)"
same,binding signal,ETV7,"1.27 fold enrichment (6-mer frequency, TF over GST control)"
same,binding signal,ELF5,"1.7 fold enrichment (6-mer frequency, TF over GST control)"
same,binding signal,ETV3,"1.41 fold enrichment (6-mer frequency, TF over GST control)"
same,binding signal,ETV6,"1.52 fold enrichment (6-mer frequency, TF over GST control)"
